# Changes are numbered by the printed parent chain.
# Tests used:
# Assay in all cases: PBM; 200 nM protein, PBS
# Details in all cases: dsDNA, one strand shown
# [1] = biological target: HOXC9 (Homo sapiens, UniProt P31274 178-260, K195R)
# [2] = biological target: HOXC10 (Homo sapiens, UniProt Q9NYD6 254-340)
# [3] = biological target: T1, PAX4 (Homo sapiens, UniProt O43316 9-242, R200K)
# T1 sequence: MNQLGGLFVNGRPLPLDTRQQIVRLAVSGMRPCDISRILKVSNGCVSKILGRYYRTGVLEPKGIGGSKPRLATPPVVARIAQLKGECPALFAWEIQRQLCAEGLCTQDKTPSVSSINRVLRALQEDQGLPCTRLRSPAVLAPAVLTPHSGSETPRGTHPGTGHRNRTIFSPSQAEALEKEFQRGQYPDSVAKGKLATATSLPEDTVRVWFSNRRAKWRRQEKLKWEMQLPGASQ
# [4] = biological target: T2, PAX4 (Homo sapiens, UniProt O43316 9-242)
# T2 sequence: T1 sequence with K192R
# [5] = biological target: HOXC9 (Homo sapiens, UniProt P31274 178-260)
# [6] = biological target: ALX3 (Homo sapiens, UniProt O95076 139-225, N203Q)
# [7] = biological target: T3, PAX4 (Homo sapiens, UniProt O43316 9-242, R200Q)
# T3 sequence: T1 sequence with K192Q
# [8] = biological target: HOXC9 (Homo sapiens, UniProt P31274 178-260, R193K)
# [9] = biological target: T4, PAX4 (Homo sapiens, UniProt O43316 9-242, F177V)
# T4 sequence: T1 sequence with F169V, K192R
# [10] = biological target: HOXC10 (Homo sapiens, UniProt Q9NYD6 254-340, K271E)
# [11] = biological target: ALX3 (Homo sapiens, UniProt O95076 139-225)
# [12] = biological target: T5, PAX4 (Homo sapiens, UniProt O43316 9-242, F177Y)
# T5 sequence: T1 sequence with F169Y, K192R
# [13] = biological target: ALX3 (Homo sapiens, UniProt O95076 139-225, L168Q)
# [14] = biological target: HOXC9 (Homo sapiens, UniProt P31274 178-260, R222W)
# [15] = biological target: ALX3 (Homo sapiens, UniProt O95076 139-225, L168V)
# [16] = biological target: T6, PAX4 (Homo sapiens, UniProt O43316 9-242, R227W)
# T6 sequence: T1 sequence with K192R, R219W
# [17] = biological target: ALX3 (Homo sapiens, UniProt O95076 139-225, N203S)
# [18] = biological target: HOXA4 (Homo sapiens, UniProt Q00056 201-287, W262R)
# [19] = biological target: HOXA4 (Homo sapiens, UniProt Q00056 201-287)
# [20] = biological target: HOXA4 (Homo sapiens, UniProt Q00056 201-287, W262F)
# [21] = biological target: ALX4 (Homo sapiens, UniProt Q9H161 200-286)
# [22] = biological target: ALX4 (Homo sapiens, UniProt Q9H161 200-286, Q225E)
# [23] = biological target: ALX1 (Homo sapiens, UniProt Q15699 118-204, L144V)
# [24] = biological target: ALX1 (Homo sapiens, UniProt Q15699 118-204, L144R)
# [25] = biological target: ALX1 (Homo sapiens, UniProt Q15699 118-204)
# Chain of ALX1 (Homo sapiens, UniProt Q15699 118-204) (Q15699 118-204): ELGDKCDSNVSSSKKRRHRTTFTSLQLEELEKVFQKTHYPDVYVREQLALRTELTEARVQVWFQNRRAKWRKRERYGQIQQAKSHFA
# Chain of HOXC9 (Homo sapiens, UniProt P31274 178-260, K195R) (P31274 178-260 K195R): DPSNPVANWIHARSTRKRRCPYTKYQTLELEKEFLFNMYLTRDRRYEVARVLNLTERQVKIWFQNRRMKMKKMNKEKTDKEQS
# Chain of HOXC9 (Homo sapiens, UniProt P31274 178-260, R222W) (P31274 178-260 R222W): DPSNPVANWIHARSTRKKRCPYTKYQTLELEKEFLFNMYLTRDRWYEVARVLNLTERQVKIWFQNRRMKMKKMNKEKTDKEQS
# Chain of HOXC9 (Homo sapiens, UniProt P31274 178-260, R193K) (P31274 178-260 R193K): as the sequence (P31274 178-260 R222W) above, with R16K, W45R counted along it
# Chain of HOXA4 (Homo sapiens, UniProt Q00056 201-287, W262R) (Q00056 201-287 W262R): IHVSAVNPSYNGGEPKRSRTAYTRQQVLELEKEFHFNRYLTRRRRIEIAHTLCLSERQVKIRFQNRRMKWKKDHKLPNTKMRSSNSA
# Chain of HOXA4 (Homo sapiens, UniProt Q00056 201-287) (Q00056 201-287): as the sequence (Q00056 201-287 W262R) above, with R62W counted along it
# Chain of HOXC9 (Homo sapiens, UniProt P31274 178-260) (P31274 178-260): as the sequence (P31274 178-260 R222W) above, with W45R counted along it
# Chain of HOXC10 (Homo sapiens, UniProt Q9NYD6 254-340) (Q9NYD6 254-340): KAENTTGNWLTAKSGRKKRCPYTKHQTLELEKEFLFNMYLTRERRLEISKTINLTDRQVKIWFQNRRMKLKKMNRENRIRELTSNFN
# Chain of HOXC10 (Homo sapiens, UniProt Q9NYD6 254-340, K271E) (Q9NYD6 254-340 K271E): as the sequence (Q9NYD6 254-340) above, with K18E counted along it
# Chain of HOXA4 (Homo sapiens, UniProt Q00056 201-287, W262F) (Q00056 201-287 W262F): as the sequence (Q00056 201-287 W262R) above, with R62F counted along it
# Chain of ALX1 (Homo sapiens, UniProt Q15699 118-204, L144V) (Q15699 118-204 L144V): as the sequence (Q15699 118-204) above, with L27V counted along it
# Chain of ALX3 (Homo sapiens, UniProt O95076 139-225, L168Q) (O95076 139-225 L168Q): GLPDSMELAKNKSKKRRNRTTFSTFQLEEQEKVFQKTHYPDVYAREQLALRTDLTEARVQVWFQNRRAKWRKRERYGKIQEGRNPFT
# Chain of ALX4 (Homo sapiens, UniProt Q9H161 200-286, Q225E) (Q9H161 200-286 Q225E): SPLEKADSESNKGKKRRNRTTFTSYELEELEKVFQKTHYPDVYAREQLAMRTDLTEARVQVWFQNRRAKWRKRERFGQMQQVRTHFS
# Chain of ALX4 (Homo sapiens, UniProt Q9H161 200-286) (Q9H161 200-286): as the sequence (Q9H161 200-286 Q225E) above, with E26Q counted along it
# Chain of ALX3 (Homo sapiens, UniProt O95076 139-225) (O95076 139-225): as the sequence (O95076 139-225 L168Q) above, with Q30L counted along it
# Chain of ALX3 (Homo sapiens, UniProt O95076 139-225, N203S) (O95076 139-225 N203S): as the sequence (O95076 139-225 L168Q) above, with Q30L, N65S counted along it
# Chain of ALX1 (Homo sapiens, UniProt Q15699 118-204, L144R) (Q15699 118-204 L144R): as the sequence (Q15699 118-204) above, with L27R counted along it
# Chain of ALX3 (Homo sapiens, UniProt O95076 139-225, N203Q) (O95076 139-225 N203Q): as the sequence (O95076 139-225 L168Q) above, with Q30L, N65Q counted along it
# Chain of ALX3 (Homo sapiens, UniProt O95076 139-225, L168V) (O95076 139-225 L168V): as the sequence (O95076 139-225 L168Q) above, with Q30V counted along it
sequence,measurement,setting,value
CAGCCTTC,binding signal,[1],"9.4 upbm affinity estimate (log intensity, higher = more binding, comparable within an allelic series)"
same,binding signal,[2],"9.83 upbm affinity estimate (log intensity, higher = more binding, comparable within an allelic series)"
same,binding signal,[3],"9.16 upbm affinity estimate (log intensity, higher = more binding, comparable within an allelic series)"
same,binding signal,[4],"9.3 upbm affinity estimate (log intensity, higher = more binding, comparable within an allelic series)"
same,binding signal,[5],"9.46 upbm affinity estimate (log intensity, higher = more binding, comparable within an allelic series)"
same,binding signal,[6],"7.71 upbm affinity estimate (log intensity, higher = more binding, comparable within an allelic series)"
same,binding signal,[7],"9.32 upbm affinity estimate (log intensity, higher = more binding, comparable within an allelic series)"
same,binding signal,[8],"9.41 upbm affinity estimate (log intensity, higher = more binding, comparable within an allelic series)"
same,binding signal,[9],"9.05 upbm affinity estimate (log intensity, higher = more binding, comparable within an allelic series)"
same,binding signal,[10],"9.85 upbm affinity estimate (log intensity, higher = more binding, comparable within an allelic series)"
same,binding signal,[11],"7.49 upbm affinity estimate (log intensity, higher = more binding, comparable within an allelic series)"
same,binding signal,[12],"9.15 upbm affinity estimate (log intensity, higher = more binding, comparable within an allelic series)"
same,binding signal,[13],"7.82 upbm affinity estimate (log intensity, higher = more binding, comparable within an allelic series)"
same,binding signal,[14],"9.69 upbm affinity estimate (log intensity, higher = more binding, comparable within an allelic series)"
same,binding signal,[15],"7.71 upbm affinity estimate (log intensity, higher = more binding, comparable within an allelic series)"
same,binding signal,[16],"9.26 upbm affinity estimate (log intensity, higher = more binding, comparable within an allelic series)"
same,binding signal,[17],"7.68 upbm affinity estimate (log intensity, higher = more binding, comparable within an allelic series)"
CTCGCGAG,binding signal,[1],"9.76 upbm affinity estimate (log intensity, higher = more binding, comparable within an allelic series)"
same,binding signal,[2],"10 upbm affinity estimate (log intensity, higher = more binding, comparable within an allelic series)"
same,binding signal,[5],"9.82 upbm affinity estimate (log intensity, higher = more binding, comparable within an allelic series)"
same,binding signal,[8],"9.78 upbm affinity estimate (log intensity, higher = more binding, comparable within an allelic series)"
same,binding signal,[10],"10.1 upbm affinity estimate (log intensity, higher = more binding, comparable within an allelic series)"
same,binding signal,[14],"9.89 upbm affinity estimate (log intensity, higher = more binding, comparable within an allelic series)"
AATTGTTC,binding signal,[18],"10.4 upbm affinity estimate (log intensity, higher = more binding, comparable within an allelic series)"
same,binding signal,[19],"11.9 upbm affinity estimate (log intensity, higher = more binding, comparable within an allelic series)"
AATAGGTG,binding signal,[18],"10.3 upbm affinity estimate (log intensity, higher = more binding, comparable within an allelic series)"
same,binding signal,[19],"11.3 upbm affinity estimate (log intensity, higher = more binding, comparable within an allelic series)"
same,binding signal,[20],"10.3 upbm affinity estimate (log intensity, higher = more binding, comparable within an allelic series)"
CCAGTGGG,binding signal,[1],"9.58 upbm affinity estimate (log intensity, higher = more binding, comparable within an allelic series)"
same,binding signal,[21],"8.11 upbm affinity estimate (log intensity, higher = more binding, comparable within an allelic series)"
same,binding signal,[22],"8.16 upbm affinity estimate (log intensity, higher = more binding, comparable within an allelic series)"
same,binding signal,[5],"9.54 upbm affinity estimate (log intensity, higher = more binding, comparable within an allelic series)"
same,binding signal,[23],"6.51 upbm affinity estimate (log intensity, higher = more binding, comparable within an allelic series)"
same,binding signal,[8],"9.48 upbm affinity estimate (log intensity, higher = more binding, comparable within an allelic series)"
same,binding signal,[24],"6.46 upbm affinity estimate (log intensity, higher = more binding, comparable within an allelic series)"
same,binding signal,[14],"9.57 upbm affinity estimate (log intensity, higher = more binding, comparable within an allelic series)"
same,binding signal,[25],"6.33 upbm affinity estimate (log intensity, higher = more binding, comparable within an allelic series)"
CATTTGGG,binding signal,[18],"10.1 upbm affinity estimate (log intensity, higher = more binding, comparable within an allelic series)"
same,binding signal,[19],"11.3 upbm affinity estimate (log intensity, higher = more binding, comparable within an allelic series)"
same,binding signal,[20],"10.3 upbm affinity estimate (log intensity, higher = more binding, comparable within an allelic series)"
